Inconclusive results are not listed. The source made the active and inactive calls. Calls come from the whole dose curve; as a rule, active = well fitted inhibition curve with a large enough effect; inconclusive = small, poorly fitted or top-dose-only effect; inactive = flat fitted curve, though single readings scatter.
What was measured:
Test in all cases: qHTS profiling for inhibitors of Plasmodium falciparum proliferation (AID 504749); note: nearly all actives have a fitted effect of over 60% in size
Conditions in all cases: P. falciparum in erythrocytes, SYBR Green DNA, 72 h; series mostly up to 28.7 µM
[1] = system: P94_40
Summary of the method: (§1)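 In a 72 h erythrocytic culture (37 C, humidified, 5% CO2) at 2.5% hematocrit and 0.3% starting parasitemia, compounds were tested; SYBR Green I in detergent lysis buffer stained parasite DNA overnight.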

[2] = system: PAD
Summary of the method: as §1

[3] = system: PC15
Summary of the method: as §1

[4] = system: PC26
Summary of the method: as §1

[5] = system: PC49
Summary of the method: as §1

[6] = system: SC27B
Summary of the method: as §1

[7] = system: TAB109
Summary of the method: as §1

[8] = system: TAB113
Summary of the method: as §1

[9] = system: TAB165
Summary of the method: as §1

[10] = system: P93_24
Summary of the method: as §1

Measured: Potency
Potency is the fitted concentration of half-maximal effect.

CCc1ccc(C(=O)C(C)CN2CCCCC2)cc1 (stereo not drawn)
not listed: [10]
inactive: all other assays above

CCCCCN=C(N)N/N=C/c1c[nH]c2ccc(OC)cc12
active: [10] 3.16 µM | [1] 2.82 µM | [2] 6.31 µM | [3] 5.62 µM | [4] 12 µM | [6] 12.6 µM | [7] 4.47 µM | [8] 10 µM | [9] 3.55 µM

CC(=O)N[C@@H](CCC(=O)O)C(=O)O
not listed: [1]
inactive: all other assays above

Oc1c(Cl)cc(Cl)c(Cl)c1Cc1c(O)c(Cl)cc(Cl)c1Cl
active: [10] 8.91 µM | [5] 8.91 µM | [6] 10 µM | [7] 11.2 µM | [8] 12.6 µM | [9] 7.94 µM

O=C(Oc1cccc2cccnc12)c1ccccc1
not listed: [4]
inactive: all other assays above

CC(=O)O[C@]1(C(C)=O)CC[C@H]2[C@@H]3C=C(Cl)C4=CC(=O)CC[C@]4(C)[C@H]3CC[C@@]21C
inactive: [5]
active: [10] 11.2 µM | [1] 11.2 µM | [4] 13.5 µM | [6] 8.91 µM | [8] 7.08 µM

CC(C)(C)NC[C@H](O)COc1nsnc1N1CCOCC1
active: [10] 3.55 µM | [1] 3.16 µM | [2] 6.31 µM | [3] 2.24 µM | [4] 12 µM | [6] 12.6 µM | [7] 5.01 µM | [8] 6.31 µM | [9] 5.01 µM

CCN(CC)CCOc1ccc2c(c1)C(=O)c1cc(OCCN(CC)CC)ccc1-2
active: [10] 11.2 µM | [4] 9.53 µM | [7] 5.01 µM | [8] 11.2 µM

CC(=O)NCCCCCC(=O)O
not listed: [4]
inactive: all other assays above

Clc1cccc(C(c2ccc3nc[nH]c3c2)n2ccnc2)c1 (stereo not drawn)
active: [10] 7.08 µM | [3] 12.6 µM | [6] 10 µM | [9] 7.94 µM
inactive: [5]

Oc1ccc(Cl)cc1Cc1cc(Cl)ccc1O
active: [9] 11.2 µM
inactive: [10] | [5]

CC(C)=CCOc1ccc(/C=C/C(=O)c2ccc(OCC=C(C)C)cc2OCC(=O)O)cc1
not listed: [4]
inactive: all other assays above

NC(N)=NN=C(/C=C/c1ccc([N+](=O)[O-])o1)/C=C/c1ccc([N+](=O)[O-])o1
active: [10] 12.6 µM | [2] 10 µM | [5] 11.2 µM | [7] 7.08 µM | [9] 7.94 µM

CCOC(=O)c1c(N)sc2c1CCN(Cc1ccccc1)C2
active: [10] 5.01 µM | [1] 5.62 µM | [4] 5.36 µM | [5] 5.01 µM | [6] 10 µM | [7] 4.47 µM | [8] 11.2 µM | [9] 5.01 µM

C#C[C@]1(OC(C)=O)CC[C@H]2[C@@H]3CCC4=C/C(=N/O)CC[C@@H]4[C@H]3CC[C@@]21CC
not listed: [4]
inactive: all other assays above

COc1ccc(C(=O)c2ccccc2O)c(O)c1
inactive: [10] | [3] | [5] | [7] | [8]

OCCOCCN1CCN(C2=Nc3ccccc3Sc3ccccc32)CC1
not listed: [4]
inactive: all other assays above

C=CCN1CCc2nc(N)sc2CC1
not listed: [10]
inactive: all other assays above

CCOCCn1c(N2CCCN(C)CC2)nc2ccccc21
inactive: [10] | [1] | [6] | [8] | [9]

CN1CCc2cccc3c2[C@H]1Cc1ccc(O)c(O)c1-3
active: [10] 7.94 µM | [1] 3.98 µM | [2] 11.2 µM | [3] 8.91 µM | [4] 15.1 µM | [7] 8.91 µM | [9] 7.08 µM

CCN(CC)CCNc1ccc(CO)c2sc3ccccc3c(=O)c12
active: [10] 0.891 µM | [1] 1.58 µM | [2] 1 µM | [3] 3.16 µM | [4] 7.57 µM | [6] 1.12 µM | [7] 1.58 µM | [8] 1.12 µM | [9] 0.794 µM

O=C(c1ccc(F)cc1)C1CCN(CCn2c(=S)[nH]c3ccccc3c2=O)CC1
active: [10] 3.98 µM | [1] 3.16 µM | [2] 8.91 µM | [4] 8.49 µM | [5] 11.2 µM | [6] 3.16 µM | [7] 4.47 µM | [8] 3.98 µM | [9] 5.01 µM

C[N+]1(C)CCC(=C(c2ccccc2)c2ccccc2)CC1
not listed: [3] | [9]
inactive: all other assays above

C/C=C/c1ccc(O)c(OC)c1
not listed: [10]
inactive: all other assays above

CC(C)(C)CC(C)(C)c1ccc(O)c(-n2nc3ccccc3n2)c1
active: [10] 10 µM | [5] 10 µM | [6] 11.2 µM | [8] 10 µM | [9] 12.6 µM
inactive: [4]

Cc1cc(-c2ccccc2)nnc1NCCN1CCOCC1
not listed: [2] | [3] | [7]
inactive: all other assays above

CCC(C(=O)OCCOCCN(CC)CC)c1ccccc1 (stereo not drawn)
not listed: [1] | [7]
inactive: all other assays above

COc1ccc(CCN(C)CCCN2CCc3cc(OC)c(OC)cc3CC2=O)cc1OC
not listed: [10]
inactive: all other assays above

O=C(CN1CCN(Cc2ccc3c(c2)OCO3)CC1)N1c2ccccc2Sc2ccccc21
active: [10] 8.91 µM | [1] 8.91 µM | [2] 12.6 µM | [7] 3.55 µM | [9] 10 µM
inactive: [5]

O=C(Nc1cccc(C2=NCCN2)c1)Nc1cccc(C2=NCCN2)c1
active: [10] 1.78 µM | [1] 1.12 µM | [2] 3.16 µM | [3] 3.98 µM | [4] 8.49 µM | [5] 5.62 µM | [7] 2.82 µM | [8] 7.94 µM | [9] 2.51 µM

O=[N+]([O-])c1cccc(S(=O)(=O)NCCNS(=O)(=O)c2cccc([N+](=O)[O-])c2)c1
inactive: [10] | [1] | [5] | [6] | [8]

CC(C)Nc1cccnc1N1CCN(C(=O)c2cc3cc(NS(C)(=O)=O)ccc3[nH]2)CC1
not listed: [10]
inactive: all other assays above

Cn1c(=O)c2[nH]c(Br)nc2n(C)c1=O
not listed: [1] | [7]
inactive: all other assays above

CC(C)NCC(O)c1ccc2ccccc2c1 (stereo not drawn)
active: [10] 8.91 µM | [1] 5.01 µM | [2] 3.98 µM | [3] 7.94 µM | [4] 7.57 µM | [6] 8.91 µM | [7] 8.91 µM | [8] 4.47 µM | [9] 10 µM

Cc1ncc(CO)c(C=O)c1O
not listed: [4]
inactive: all other assays above

O[C@@H](c1cc(C(F)(F)F)nc2c(C(F)(F)F)cccc12)[C@H]1CCCCN1
active: [10] 0.0316 µM | [1] 0.0126 µM | [2] 0.0112 µM | [4] 0.0478 µM | [6] 0.0251 µM | [7] 0.0158 µM | [8] 0.01 µM | [9] 0.0316 µM

CN(CCCN1c2ccccc2CCc2ccccc21)CC(=O)c1ccc(Cl)cc1
active: [10] 11.2 µM | [1] 8.91 µM | [2] 12.6 µM | [3] 10 µM | [6] 10 µM | [7] 7.94 µM | [8] 10 µM | [9] 8.91 µM

CC[N+](C)(CC)CCOC(=O)C(O)(c1ccccc1)C1CCCCC1 (stereo not drawn)
not listed: [10]
inactive: all other assays above

Cc1ccc(-c2ncc(Cl)cc2-c2ccc(S(C)(=O)=O)cc2)cn1
active: [1] 11.2 µM

NS(=O)(=O)c1ccc(Cl)c(S(N)(=O)=O)c1
not listed: [1] | [10]
inactive: all other assays above

CC(C)(Cc1c[nH]c2ccccc12)NCC(O)COc1ccccc1C#N (stereo not drawn)
inactive: [4] | [5]
active: [1] 11.2 µM | [7] 10 µM | [9] 12.6 µM
